Reference: ChEMBL document CHEMBL3988442, “University of Dundee, Small-Polar-MMV Screening Library” (2021)
Out of some 69,000 compounds screened, about 10 (0.01%) showed an effect of 50% or more. For the sample, strong results were picked, then their nearest neighbours and some compounds at random.

Molecular target: ClpP1P2 (Mycobacterium tuberculosis (strain ATCC 25618 / H37Rv)) (UniProt P9WPC5+P9WPC3)
Experiment: in vitro assay to detect presence of AMC directly proportional to the activity of ClpP1P2. GHDDI collaboration.
Assay type: functional
Set-up: scale not given: direction of the effect not stated beside the values
Conditions: 50 µM

Point of comparison: `COc1cc(CN2CCCCCC2c2cccs2)cc(OC)c1OC` (stereo not given), Percent Effect 1.65%. Against it:
- CCN1CC[C@@]2(C(=O)N(C)C)CCN(S(=O)(=O)c3ccccc3)CC[C@@H]12 — lower, -6.35%
- COCCN1CC[C@@H]2CN(Cc3nccn3C)C[C@@H]2C1 — higher, 3.59%
- Fc1cnc(N2CCO[C@H]3CN(CC4CCOC4)C[C@H]32)nc1 (stereo not given in full) — lower, -12.3%
- CCS(=O)(=O)N1C[C@H]2CN(CC3CC3)C(=O)[C@H]2C1 — higher, 7.7%
- CC(C)CN1C(=O)CC[C@H]2CN(Cc3ncc[nH]3)CC[C@H]21 — lower, -3.16%
- O=C(C1=CCCC1)N1C[C@@H]2COC[C@]2(COCC2CC2)C1 — lower, -3.2%
- CN(C)CCN1CCO[C@H]2CN(Cc3ccccn3)C[C@H]21 — higher, 1.87%
- O=C(c1ccncc1)N1C[C@@H]2OCCN(CCN3CCCC3)[C@@H]2C1 — lower, -8.83%
- O=C1[C@H]2CN(CC3CCOCC3)C[C@H]2CN1Cc1cccc(F)c1 — higher, 7.64%
- Cc1cccc(COC[C@@]23CCC[C@@H]2CN(S(=O)(=O)N(C)C)C3)n1 — lower, -4.08%
- CC1=CC[C@@H]2CN(C(=O)c3ccc(-c4nc[nH]n4)cc3)C[C@@H]2C1 — lower, -12.9%
- CCN1C[C@H]2CCN(Cc3ccncc3)C(=O)[C@@H]2C1 — lower, -1.34%
- Cc1ccc(CN2C[C@H]3CN(CC4CCN(C)CC4)C(=O)[C@H]3C2)s1 — lower, -7.79%
- Cc1ccc(CN2C[C@@H]3CCN(Cc4ccncc4)C(=O)[C@H]3C2)s1 — higher, 54%
- COCCN1CC[C@H]2CN(Cc3ccc(C)s3)C[C@@H]2C1=O — lower, -2.27%
- Cc1ccc(CN2C[C@@H]3CCN(Cc4cccnc4)C(=O)[C@H]3C2)s1 — higher, 13.6%
- O[C@@H]1C[C@@](CNCC2CCCC2)(COc2cccnc2)C[C@@H]1O — lower, -0.271%
- CN(C)C(=O)CO[C@H]1CN(Cc2ccoc2)[C@@H]2COC[C@H]12 — lower, -6.93%
- Cc1cccc(CN2C(=O)CO[C@@H]3CN(C4CCOCC4)C[C@H]32)c1 — lower, -8.98%
- Cc1cc(C)n(CCCC(=O)N2CC[C@H]3NCCC[C@]3(CO)C2)n1 — lower, -5.5%
- CC(C)CN1C[C@H]2N(c3ncccn3)CCC[C@@]2(C(=O)NCC2CC2)C1 — lower, -20.2%
- Cc1cc2cc(C(=O)N3CCN(CCO)[C@@H]4CS(=O)(=O)C[C@@H]43)ccc2o1 — lower, -4.08%
- Cc1nnc(N2C[C@@H](Oc3ccccn3)[C@H]3OCCC[C@H]32)s1 — higher, 9.54%
- COCCN1C[C@H]2CN(C(=O)NC(C)C)CCN2C1=O — lower, -7.02%
- COc1cccc(CN2CCCCCC2c2cccs2)c1O (stereo not given) — lower, -21.7%
- COc1cc(CN2CCCCCC2c2cccs2)cc(OC)c1O (stereo not given) — higher, 52.1%
- O=C([C@H]1COC[C@H]2CN(Cc3ccco3)C[C@H]21)N1CCCO1 — higher, 3.57%
- O=C(NC[C@H]1C[C@@H]2CCN1C[C@@H]2CN1CCCCC1)c1ccco1 — lower, -12.3%
- O=S(=O)(NC[C@]12COC[C@H]1CN(c1ncc(F)cn1)C2)C1CC1 — lower, -0.384%
- CNC(=O)[C@@H]1C[C@H]2CN(Cc3c(C)noc3C)C[C@H]2N1C(C)C — lower, -4.22%
- CCSCCNC(=O)c1ccc(S(=O)(=O)N2C[C@@H]3C[C@H]2CN3)cc1 — higher, 9.91%
- CC(C)NC(=O)N1CCC2(CC1)CC[C@@]1(C(=O)N(C)C)CN(C)C[C@@H]21 — lower, -5.9%
- COc1ncccc1C(=O)N1CC[C@H]2C[C@@H](c3ccncn3)O[C@@H]2C1 — lower, -7.36%
- O=C(CCc1ccccc1)N1C[C@H]2CCN[C@H]2C1 — lower, 0.746%
- COc1ncccc1CN1C[C@@H]2COC[C@]2(COCC2CC2)C1 — lower, -9.86%
- O=C1CC[C@H]2[C@H](CCN2C(=O)C2CCOC2)N1Cc1ccncc1 (stereo not given in full) — lower, 0.241%
- CNC(=O)[C@H]1C[C@@H]2CN(C(=O)Nc3ccccc3)C[C@H]1O2 — lower, -3.31%
- CNC(=O)[C@H]1C[C@@H]2CN(C(=O)c3ccsc3)C[C@@H]2N1S(C)(=O)=O — lower, -13.7%
- Cc1ncccc1NC(=O)[C@H]1C[C@@H]2CCN(Cc3ccsc3)C[C@H]2O1 — lower, -3.15%
- CN(C)CCN1CCO[C@H]2CN(Cc3cnn(C)c3)C[C@H]21 — lower, -9.41%
- CCN(Cc1nc2c(cnn2C)c(=O)[nH]1)Cc1cccs1 — higher, 61.1%
- CCN(Cc1nc2c(cnn2C)c(=O)[nH]1)Cc1ccco1 — higher, 7.15%
- CCN(Cc1ccccc1)Cc1nc2c(cnn2C)c(=O)[nH]1 — lower, -16.6%
- CCOCC1C[C@@H]2OCCN(C(=O)c3ccc[nH]3)[C@H]2C1 (stereo not given in full) — lower, -16.1%
- O=C(Nc1ccccc1-c1ccccc1)N1C[C@@H]2CNC[C@]2(C(=O)O)C1 — higher, 4.15%
- COCCNC(=O)[C@H]1C[C@@H]2CCN(c3ncccn3)C[C@H]2O1 — lower, -14.4%
- CC(C)(C)c1ccc(CN2C[C@H]3C[C@H](O)C[C@H]3C2)c(OCC(N)=O)c1 — higher, 2.62%
- Cn1cc(N2CC[C@@H]3CN(Cc4ccncc4)C[C@H]3C2=O)cn1 — higher, 6.53%
- COCC(=O)N1C[C@H](N(C)Cc2cncnc2)[C@H]2OCCC[C@H]21 — higher, 3.58%
- NS(=O)(=O)N1CCc2ccc(NC(=O)Cc3ccccc3F)cc21 — higher, 21.3%
- NS(=O)(=O)N1CCc2ccc(NC(=O)Cc3ccc(F)cc3)cc21 — higher, 70.3%
- NS(=O)(=O)N1CCc2ccc(NC(=O)CC(F)(F)F)cc21 — lower, -1.98%
- CN(C)S(=O)(=O)N1C[C@@H](OCc2ccccn2)[C@H]2OCCC[C@H]21 — higher, 14.2%
- Cn1cc(CN2CC[C@@H]3[C@@H](CCC(=O)N3CCc3ccccc3)C2)cn1 — lower, -11.2%
